Screens: PubChem, National Center for Advancing Translational Sciences (NCATS)
Compounds with a hit are over-represented: about 10% of the library has one in this group of screens.
HEK293 tox: cytotoxic compounds in HEK 293 cells; HEK 293 viability, ATP luminescence (CellTiter-Glo), 48-72 h; Potency, µM (doses to about 115 µM), usual class: inhibitors; 94,000 tested, 6.6% active; AID 1345083; also: nearly all actives have a fitted effect of over 60% in size
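Cytotoxicity was scored by loss of ATP-coupled luminescence (CellTiter-Glo) in HEK 293 cells. Compound treatment ran 48 or 72 hr at 37 degree Celsius, 5% CO2, 95% humidity.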
Luciferase inh: Photinus pyralis luciferase inhibition. Potency, µM (highest dose often 115 µM), hits mostly inhibitors. 76,000 tested, 2.5% active. purified P. pyralis luciferase, luminescence, biochemical; also: nearly all actives have a fitted effect of over 65% in size
Target sequence (P08659 whole entry, looked up): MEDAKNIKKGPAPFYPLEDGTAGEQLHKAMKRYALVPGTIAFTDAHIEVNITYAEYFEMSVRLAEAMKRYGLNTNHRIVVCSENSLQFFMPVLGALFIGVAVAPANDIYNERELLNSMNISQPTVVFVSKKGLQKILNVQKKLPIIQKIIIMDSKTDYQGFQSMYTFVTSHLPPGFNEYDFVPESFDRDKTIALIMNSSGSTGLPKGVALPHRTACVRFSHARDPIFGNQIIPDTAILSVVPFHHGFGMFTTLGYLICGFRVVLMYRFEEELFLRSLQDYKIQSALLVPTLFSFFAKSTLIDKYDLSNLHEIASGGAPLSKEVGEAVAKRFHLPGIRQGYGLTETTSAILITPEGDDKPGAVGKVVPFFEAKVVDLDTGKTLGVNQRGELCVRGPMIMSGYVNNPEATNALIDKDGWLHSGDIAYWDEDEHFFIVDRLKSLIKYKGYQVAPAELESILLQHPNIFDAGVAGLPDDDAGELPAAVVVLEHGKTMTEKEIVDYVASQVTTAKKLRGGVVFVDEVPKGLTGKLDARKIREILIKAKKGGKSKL
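Purified 10nM P. pyralis luciferase with 10uM D-luciferin and 10uM ATP in 50mM Tris acetate pH 7.5, 10mM Mg acetate, 0.01% Tween-20, 0.05% BSA. qHTS titration; luminescence read by CCD imager.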
GPT2 inh: GPT2 alanine aminotransferase inhibition | Q8TD30 | Recombinant GPT2, coupled pyruvate oxidase/HRP Amplex Red fluorescence | Potency, µM (titrated, usually from 57.7 µM), usual class: inhibitors | 100,000 tested, 0.25% active | AID 1671188; also: nearly all actives have a fitted effect of over 60% in size
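Fluorescence of coupled pyruvate oxidase/HRP/Amplex Red system (50uM Amplex, 30 min, dark) reports pyruvate formed by GPT2. Enzyme reaction: 10ng/uL GPT2, 2mM L-alanine, 250uM a-KG, 30 min room temperature, pH 7.5; 50uM AOA control.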
NPR1 antag: antagonists of human natriuretic peptide receptor Npr1; P16066; HEK293 hNpr1 GloSensor cGMP, ANP-stimulated luminescence; Potency, µM (top dose mostly 46.3 µM), most hits filed as inhibitors; 76,000 tested, 1.6% active; AID 1347048; calls by dose curve; also: nearly all actives have a fitted effect of over 60% in size
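Compound pre-incubated 30 min at room temperature on GloSensor-loaded HEK293 cells stably carrying hNpr1 and the pGS-40F cGMP biosensor. Stimulation uses hNppA at 0.1 nM final; luminescence is taken at baseline and 20 min post-agonist.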
3T3 cytotox: cytotoxic compounds in NIH 3T3 cells; NIH 3T3 viability, CellTiter-Glo ATP luminescence, 48-72 h; Potency, µM (doses to about 96.7 µM), most hits filed as inhibitors; 94,000 tested, 4.3% active; also: nearly all actives have a fitted effect of over 55% in size
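Cytotoxicity was measured by CellTiter-Glo ATP luminescence after 48 or 72 h compound exposure at 37 °C. Mouse NIH 3T3 fibroblasts were seeded at 400 cells/well and dosed by 23 nL pin transfer.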
Large screens that a line does not name were inactive. Unless noted, calls follow the shape of the dose curve; as a rule, active = well fitted curve in the direction sought with a large enough effect; inconclusive = small, poorly fitted or top-dose-only effect, or another doubt; inactive = no such curve, though single readings can be large; an effect the other way counts as inactive or inconclusive.

O=C(c1cc2n(n1)CC(c1ccc(Cl)cc1)OC2)N1CCN(c2ccccn2)CC1 (centres undefined)	HEK293 tox inconclusive, 3T3 cytotox inconclusive
O=C(NCc1ccc(F)cc1)C1CCN(c2ccnc3ccnn23)CC1	HEK293 tox inconclusive, 3T3 cytotox inconclusive (no result: Luciferase inh, NPR1 antag)
O=S(=O)(N[C@H]1[C@H](O)[C@H](O)C[C@@H]1c1ccc(C(F)(F)F)cc1)c1ccc(F)cc1	HEK293 tox 71µM, 3T3 cytotox inconclusive
N#Cc1cccc(-c2n[nH]c3c2CC(=O)N(Cc2ccccc2)C3)c1	HEK293 tox inconclusive, 3T3 cytotox inconclusive
CC1=C(C(=O)Nc2ccccc2)C(c2cc(C)ccc2C)N2C(CC(=O)NC(C)C)=CSC2=N1 (centres undefined)	HEK293 tox 40µM, 3T3 cytotox inconclusive
Fc1ccccc1CNC[C@H]1Cn2cc(-c3ccccc3)nc2CO1	HEK293 tox inconclusive, Luciferase inh 63.1µM
Cc1noc2c(NC3CCC(O)CC3)cc(-c3cccs3)nc12 (centres undefined)	HEK293 tox inconclusive, 3T3 cytotox 28µM
COc1ccc(CN2Cc3cc(NC(=O)Cc4ccc(F)cc4)ccc3OC(C)C2=O)cc1 (centres undefined)	HEK293 tox 40µM, 3T3 cytotox inconclusive
O=C1CCN(S(=O)(=O)c2ccccc2)CCCC(C(=O)N2CCOCC2)CCN1 (centres undefined)	none
COc1ccc(C(=O)N2CCC3(CC2)C(OC)C(=O)N3c2cccc(F)c2)c(OC)c1 (centres undefined)	HEK293 tox inconclusive
COCCN1C(=O)CS(=O)(=O)C12CCN(C(=O)c1cccc(OC)c1C)CC2	none
COc1ccccc1C(=O)N1CCC2(CC1)N(Cc1cccc(F)c1)C(=O)CS2=O (centres undefined)	none (no result: Luciferase inh, NPR1 antag)
Cc1noc2c(-c3cccnc3NCc3cccnc3)cc(-c3ccccc3)nc12	HEK293 tox inconclusive, GPT2 inh inconclusive, 3T3 cytotox inconclusive
CC1CCN(C(=O)c2cc3n(n2)CC(c2ccc(Cl)cc2)OC3)CC1 (centres undefined)	HEK293 tox inconclusive, NPR1 antag inconclusive, 3T3 cytotox 40µM
c1csc(CN2CC[C@H](c3nc4ccccc4[nH]3)C2)c1	HEK293 tox inconclusive, Luciferase inh inconclusive, 3T3 cytotox 100µM
Cc1ccc(CNC[C@H]2Cn3cc(-c4ccccc4)nc3CO2)cc1	HEK293 tox inconclusive, 3T3 cytotox inconclusive
C[S+](=O)([O-])N1CCC(Cn2ccc3c(N4CCOCC4)nc(-c4cccnc4)cc32)CC1	3T3 cytotox 7.08µM
O=C(Cn1nc2c(cc1=O)CCCC2)NCCCc1nc2ccccc2[nH]1	none
O=C(c1nc(-c2cccc(C(F)(F)F)c2)c2ccccn12)N1CCCC1	HEK293 tox 40µM, 3T3 cytotox inconclusive
COc1cc(-c2onc(C)c2C(=O)NCCCCc2ccccc2)cc(OC)c1OC	HEK293 tox 89µM, 3T3 cytotox inconclusive
Cc1cc(C)c(CNC(=O)c2nc(Nc3ccccc3)cc3[nH]ccc23)c(=O)[nH]1	HEK293 tox inconclusive, 3T3 cytotox inconclusive
Cc1ccc(-n2cccc2CC(=O)NCc2ccccc2)cc1	HEK293 tox inconclusive
CN(C)c1ccc(-c2nnc([C@H]3CCN(Cc4ccccc4)C3)o2)cc1	HEK293 tox inconclusive, Luciferase inh 63µM, 3T3 cytotox inconclusive
CC(C)(C)C(=O)N1CCN(C(=O)c2cccc(-c3ccccn3)c2)CC1	none (no result: Luciferase inh, NPR1 antag)
O=C(NC1CCCCCC1)C1CCN(C(=O)c2ncn3c2COC(c2ccc(F)cc2)C3)CC1 (centres undefined)	none
CC(C)C(=O)N1CCC(Oc2cnc3c(ccn3-c3cncnc3)c2)CC1	3T3 cytotox inconclusive
COCCN1CCNc2cc(-c3ccc(Oc4ccccc4)cc3)ncc2C1	HEK293 tox 50µM, Luciferase inh 28µM, NPR1 antag inconclusive, 3T3 cytotox 45µM
COc1cncc(CN2CC[C@@H]3OCC(=O)N(C(C)C)[C@H]3CC2)c1	HEK293 tox inconclusive
CCOc1ccc(-c2nc(C3CC(=O)N(Cc4ccccc4OC)C3)no2)cc1 (centres undefined)	HEK293 tox 45µM, 3T3 cytotox 22µM
O=C(NC1CCCC1)C1CCCN(Cc2cccc(-c3ccc(F)cc3F)c2)C1 (centres undefined)	HEK293 tox 39.8µM, 3T3 cytotox 39.8µM (no result: Luciferase inh, NPR1 antag)
Cc1cc(C(F)(F)F)nn1CCNC(=O)[C@H]1CCC[C@H](O)C1	none
O=C(c1ccc2cc[nH]c2c1)N1CCCC(Cc2noc(-c3ccccc3)n2)C1 (centres undefined)	HEK293 tox inconclusive, 3T3 cytotox 20µM
O=C(c1ccccc1)N1CCC2(CC1)C(=O)NN=C2c1cccnc1	none
COc1cccc(-c2ccc(C(=O)N3CCC(NC(=O)Nc4ccc(Cl)cc4)CC3)cc2)c1	HEK293 tox 10µM, 3T3 cytotox 28µM (no result: Luciferase inh, NPR1 antag)
Cc1ccc(-c2cc(C(=O)N3CCCC3c3nncn3C(C)C)[nH]n2)cc1 (centres undefined)	Luciferase inh inconclusive
CCCC(=O)Nc1ccc([C@H]2OCC(=O)N(CC(C)C)[C@@H]2CO)cc1	none
O=C(NCc1ccccc1)c1cc2c(s1)CCN(C(=O)c1ccccc1)C2	HEK293 tox inconclusive, 3T3 cytotox inconclusive
O=C(NC1CCN(c2ccc3nnc(-c4ccccc4)n3n2)C1)c1ccc(F)cc1 (centres undefined)	none (no result: Luciferase inh, GPT2 inh, NPR1 antag)
CCOCC1(C)COc2ccc(C(=O)NCCc3ccccc3)cc2N1 (centres undefined)	HEK293 tox inconclusive, Luciferase inh 22µM, 3T3 cytotox inconclusive
NC(=O)[C@H](CC1CCCCC1)NC(=O)[C@H]1CNCCN1C(=O)NC1CCCCC1	none
COc1ccc2[nH]c3c(c2c1)CCNC31CCN(C(=O)C2CC=CC2)CC1	HEK293 tox 45µM
Cc1ccc(-c2noc([C@@H]3Cc4nc[nH]c4CN3C(=O)Nc3ccc(Cl)cc3)n2)cc1	HEK293 tox inconclusive, Luciferase inh 40µM, GPT2 inh inconclusive, NPR1 antag inconclusive, 3T3 cytotox inconclusive
C[C@]1(O)CCN(C(=O)c2cccc(-n3cnnc3)c2)C[C@@H]1O	none
O=C1COc2ccc(-c3cccc(O)c3)nc2CN1Cc1ccc(C(F)(F)F)cc1	HEK293 tox inconclusive, 3T3 cytotox inconclusive
O=C(NC1CCCCCC1)c1ccc2nc(-c3ccccn3)oc2c1	HEK293 tox inconclusive, 3T3 cytotox inconclusive (no result: Luciferase inh, NPR1 antag)
O=C(c1cccc(F)c1)N1CCC2(CC1)N=C(c1ccc(Br)cc1)NO2	HEK293 tox inconclusive, NPR1 antag inconclusive, 3T3 cytotox inconclusive
Oc1cc(O)cc(/C=C/c2ccc(O)c(O)c2)c1	GPT2 inh 6.3µM (no result: HEK293 tox, Luciferase inh, NPR1 antag, 3T3 cytotox)
Cc1ccc(C(=O)N2CCC(CCC(=O)N3CCN(c4ccccn4)CC3)CC2)cc1	HEK293 tox inconclusive, Luciferase inh 20µM, NPR1 antag inconclusive
COc1cccc(Nc2ncc3c(n2)C(C)(C(=O)N2CC[S+](=O)([O-])CC2)CC3)c1 (centres undefined)	3T3 cytotox 100µM
